Shown are actives, neighbours in structure and some others; about 3.3% of the full set was active somewhere.
OTUD3 inh: human OTUD3 deubiquitinase inhibition; Q5T2D3; purified OTUD3, Ub-rhodamine fluorescence, 2 h; inhibition, % at 25 µM; 0.7% of 47,000 active; AID 1645858
Target sequence (Q5T2D3 whole entry, looked up): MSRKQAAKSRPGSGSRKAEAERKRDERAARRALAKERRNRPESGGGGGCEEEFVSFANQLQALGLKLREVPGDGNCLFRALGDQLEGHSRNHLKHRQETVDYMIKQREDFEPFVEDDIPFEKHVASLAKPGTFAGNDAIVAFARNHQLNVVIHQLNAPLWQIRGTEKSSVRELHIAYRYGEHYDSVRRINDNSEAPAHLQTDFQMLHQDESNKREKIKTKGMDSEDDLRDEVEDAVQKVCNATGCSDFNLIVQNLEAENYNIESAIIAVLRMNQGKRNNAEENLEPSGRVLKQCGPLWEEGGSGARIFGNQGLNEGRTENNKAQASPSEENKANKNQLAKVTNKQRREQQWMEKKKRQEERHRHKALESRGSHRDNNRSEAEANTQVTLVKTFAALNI
USP28 block: inhibitors of human USP28 deubiquitinase. purified USP28, Ub-rhodamine cleavage fluorescence, 30 min. 3% of 47,000 active. inhibition, % at 25 µM. AID 1645857. Q96RU2
An asterisk follows results filed as active; . = not tested or not shown. No stated cut-off is given here; in the data, active means inhibition above about 30%; inactive means the rest.

SMILES	OTUD3 inh	USP28 block
COc1cccc(NS(=O)(=O)c2ccc(Oc3ccccc3OC)cc2)c1	17	34*
Cn1c(CNS(=O)(=O)c2ccc(Br)cc2)nnc1SCc1ccc(Cl)c(Cl)c1	21	41*
COc1ccc2c(c1)c(=O)c(S(=O)(=O)c1ccccc1)cn2Cc1cccc(C)c1	5	23
O=C(NCCSc1ccc(Cl)cc1)c1cccc(F)c1	14	28
Cc1oc2ccc(NS(=O)(=O)c3ccc(F)cc3)cc2c1C(=O)OCc1ccccc1	7	60*
Cc1cnnn1-c1ccc(C(=O)Nc2ccc(Cl)cc2Cl)cc1	23	37*
Cc1c(-c2nnc(-c3ccccc3Cl)o2)nnn1-c1ccccc1	6	35*
O=C(Cn1cc(S(=O)(=O)Cc2cccc(Cl)c2)c2ccccc21)N1CCCC1	-6	3
CCCc1nc2sc3c(NCCc4ccc(OC)c(OC)c4)ncnc3c2c2c1CCC2	-28	67*
CC(C(=O)NCCc1ccccc1)n1nc(-c2ccccc2)c2cc(Cl)ccc21 (configuration not stated)	34*	18
COc1cccc(NC(=O)c2ccc(-c3csc(C)n3)cc2)c1	-9	60*
COc1ccc(Cn2c(CO)cnc2SCC(=O)Nc2cccc(Cl)c2)cc1	7	6
c1csc(-c2nc(Nc3ccc4c(c3)CCC4)c3ccccc3n2)c1	-23	-40
COc1ccccc1CNC(=O)c1cccc2cccnc12	7	24
O=C(COc1ccccc1F)Nc1ccc2c(c1)CN(C(=O)c1ccco1)CC2	2	41*
CC(=O)N1C[C@H]2C3(CCN(C(=O)c4cc(C)on4)CC3)CC[C@@]2(C(=O)N2CCCC2)C1	0	-16
N#Cc1cccc(NC(=O)Nc2cccn(Cc3ccc(F)cc3)c2=O)c1	4	74*
O=C(NCCC1=CCCCC1)c1cc2c(s1)CS(=O)(=O)C2	3	.
COc1ccc(-c2cc3nc([C@H](C)NC(=O)Cc4cccc(F)c4)nn3cn2)cc1	17	12
OC12CCCCC1C(c1ccc3c(c1)OCO3)NCC2 (configuration not stated)	6	2
CCOC(=O)c1c(-c2ccccc2Cl)csc1NC(=O)CNc1cccc(O)c1	-4	39*
O=C(c1ccc2c(c1)OCO2)[C@@H]1[C@H](C(=O)OC(c2ccccc2)c2ccccc2)N2c3ccccc3C=CC2[C@@]12C(=O)Nc1ccccc12 (some centres not stated)	-120	-123
CCCCn1c(=O)c(CCC(=O)OCC(=O)Nc2ccc3c(c2)OCO3)nc2ccccc21	-25	-26
O=C(Nc1ccc(-n2ccc(C(F)(F)F)n2)cc1)Nc1ccc2c(c1)CCO2	16	41*
CCn1c(SCC(=O)N2CCCC2)nnc1-c1ccc(NC(=O)c2ccccc2C)cc1	11	7
SMILES	OTUD3 inh	USP28 block
COc1cccc(CN2CCc3nc(C(=O)NCC(C)C)sc3CC2)c1	-25	-29
Fc1cccc(Oc2nc(CN3CCOCC3)nc3sc4c(c23)CCCC4)c1	-6	7
CCCCCCC(C)/C=C(C)/C=C/C(=O)N[C@H]1CC2(O[C@H]1O)[C@@H]1O[C@@H]1C(=O)[C@@H]1O[C@@H]12 (some centres not stated)	-9	5
CCn1cc(Cn2cc(Cl)c(N)n2)c(C)n1	7	11
O=C(Nc1ccc2c(c1)ncn2C1CCCCC1)C1CC1	-10	-10
COc1cccc(NS(=O)(=O)c2ccc3c(c2)N(C)CCO3)c1	-2	-1
C[C@@H]1CC[C@H]2C(CN3CCN(C(c4ccccc4)c4ccccc4)CC3)C(=O)O[C@]23[C@H]1CC[C@@]1(C)O[C@@H]31 (some centres not stated)	5	8
Cc1ccc(NC(=O)c2cc(CN3CCCC3)on2)cc1C	-5	5
CCCNC(=O)COC(=O)c1cc(-c2cc(OC)c(OC)c(OC)c2)nc2ccccc12	-3	.
O=C1NC2(CCN(Cc3ccc([N+](=O)[O-])cc3)CC2)N=C1c1ccccc1	0	-1
CSc1nc2ncn(CC(=O)Nc3ccccc3C)c(=O)c2s1	5	7
O=C(C1CCCC1)N1CCC(c2nc3c(nnn3Cc3ccccc3Cl)c(=O)[nH]2)CC1	9	19
Cc1c(O)cc(O)cc1O	48*	-4
Cc1ccc(-n2nc(C)c3c2NC(=O)[C@@H](NC(=O)c2ccccc2)[C@@H]3c2ccc(F)cc2)cc1	-9	48*
O=C(c1c2c(c[nH]c1=O)CCCC2)N1CCCC(O)(CN2CCCC2)CC1 (configuration not stated)	-9	-19
Cc1nc(Nc2ccccn2)sc1C(=O)N1CCCCCC1	-19	-18
COc1cccc2cc(C(=O)Nc3nc(-c4ccncc4)cs3)oc12	32*	15
COc1cccc(CNc2nnc(-n3nc(C)cc3C)c3ccccc23)c1	-9	-10
CCC(=O)Nc1cccnc1-c1ccc(C(=O)Nc2cccc(OC)c2)cc1	0	57*
CC1(C)COc2ccc(NS(=O)(=O)c3ccccc3F)cc2NC1=O	-2	0
O=C(N[C@@H]1[C@@H](c2ccccc2)[C@@H](CO)N2CCC[C@H]12)c1ccc2c(c1)OCCCO2	0	0
O=C(CSc1nc2ccccc2n1S(=O)(=O)c1ccc(Br)cc1)Nc1ccc(Br)cc1F	13	27
CCN(C(=O)Cc1cc2ccccc2[nH]1)C1(C(=O)Nc2ccccc2C)CCCCC1	-4	-1
COc1cc(OC)c2c(=O)cc(-c3ccccc3)oc2c1	-6	1
O=C(Nc1cnn(-c2ncncc2N2CCCCC2)c1)C1CC1	13	11
SMILES	OTUD3 inh	USP28 block
CCC(C(=O)Nc1ncc2c(n1)CC(c1ccc(F)cc1)CC2=O)c1ccccc1 (configuration not stated)	21	32*
O=C(O)CCCCc1cc(O)cc(O)c1	-12	-20
Cc1ccc(NC(=O)c2cnc(N3CCOCC3)nc2)cc1C	3	22
Cc1[nH]n2c(=O)cc(Cc3ccccc3)nc2c1-c1ccccc1	-4	-12
CCOc1ccc(CCNC(=O)c2cc(Nc3ccccc3C)nc3ccccc23)cc1OCC	13	41*
Cc1nc(CC(=O)Nc2cc(F)cc(F)c2)sc1C(=O)NC1CC1	-16	-12
O=C(Nc1cccc(Cl)c1)N1CCC(c2nc(-c3cccnc3)no2)CC1	-7	-7
CCC(C(=O)Nc1ncc2c(n1)CC(c1ccc(OC)cc1)CC2=O)c1ccccc1 (configuration not stated)	5	5
Clc1cccc(COc2ccc(-n3cnnn3)cc2)c1	6	49*
O=C(Cc1nnc(-c2cnccn2)o1)NCc1ccc(Cl)cc1	-5	-4
COc1ccc(/C=C2\CC(=O)c3ccccc3C2)c(OC)c1	8	14
Cc1cc(C)c2cc(CN(Cc3cccnc3)C(=O)NCc3ccccc3)c(=O)[nH]c2c1	-14	-9
Oc1ccc(N2CCN(c3ncccn3)CC2)cc1	-3	0
Cc1ccc(Nc2nc(Nc3cccc(Cl)c3)nc3nccnc23)cc1	-210	-210
Nc1nc(CSc2ccccc2)nc(Nc2ccccc2)n1	-1	3
Cc1cc(C)c2sc(N(CCN(C)C)C(=O)CS(=O)(=O)c3ccccc3)nc2c1	1	4
O=C(COc1cccc(C(=O)NCc2ccccc2)c1)Nc1ccc(Oc2ccccc2)cc1	40*	20

Screening results from PubChem BioAssay.
